Assay outcomes deposited in PubChem BioAssay by several laboratories.
Sampled rows, rich in hits. Any-hit rate of the full collection: about 5.2%.
Candida biofilm: kills Candida albicans biofilms; C. albicans biofilm + clotrimazole, Alamar Blue; inhibition, % at 6 µM; 85,000 compounds, 0.14% hits; AID 834;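 active = inhibition above 20%; inactive = inhibition below 20%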;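 also: preformed 24 hr biofilms exposed to compound for 48 hr; 0% = biofilm without compound and 100% = blank killed by clotrimazole plus chlorhexidine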
EphB4 antag: antagonists of human EphB4-ephrin-B2 interaction; P54760; EphB4 LBD / TNYL-RAW-Alexa532 peptide, fluorescence polarization; inhibition, % at 7 µM; 97,000 compounds, 0.15% hits;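 active = inhibition above the screen-wide mean inhibition plus 3 SD, cut at about 15% in these data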;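 also: 0% = DMSO wells and 100% = excess unlabeled TNYL-RAW peptide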
Target sequence (P54760 whole entry, looked up, the tested form may be a part): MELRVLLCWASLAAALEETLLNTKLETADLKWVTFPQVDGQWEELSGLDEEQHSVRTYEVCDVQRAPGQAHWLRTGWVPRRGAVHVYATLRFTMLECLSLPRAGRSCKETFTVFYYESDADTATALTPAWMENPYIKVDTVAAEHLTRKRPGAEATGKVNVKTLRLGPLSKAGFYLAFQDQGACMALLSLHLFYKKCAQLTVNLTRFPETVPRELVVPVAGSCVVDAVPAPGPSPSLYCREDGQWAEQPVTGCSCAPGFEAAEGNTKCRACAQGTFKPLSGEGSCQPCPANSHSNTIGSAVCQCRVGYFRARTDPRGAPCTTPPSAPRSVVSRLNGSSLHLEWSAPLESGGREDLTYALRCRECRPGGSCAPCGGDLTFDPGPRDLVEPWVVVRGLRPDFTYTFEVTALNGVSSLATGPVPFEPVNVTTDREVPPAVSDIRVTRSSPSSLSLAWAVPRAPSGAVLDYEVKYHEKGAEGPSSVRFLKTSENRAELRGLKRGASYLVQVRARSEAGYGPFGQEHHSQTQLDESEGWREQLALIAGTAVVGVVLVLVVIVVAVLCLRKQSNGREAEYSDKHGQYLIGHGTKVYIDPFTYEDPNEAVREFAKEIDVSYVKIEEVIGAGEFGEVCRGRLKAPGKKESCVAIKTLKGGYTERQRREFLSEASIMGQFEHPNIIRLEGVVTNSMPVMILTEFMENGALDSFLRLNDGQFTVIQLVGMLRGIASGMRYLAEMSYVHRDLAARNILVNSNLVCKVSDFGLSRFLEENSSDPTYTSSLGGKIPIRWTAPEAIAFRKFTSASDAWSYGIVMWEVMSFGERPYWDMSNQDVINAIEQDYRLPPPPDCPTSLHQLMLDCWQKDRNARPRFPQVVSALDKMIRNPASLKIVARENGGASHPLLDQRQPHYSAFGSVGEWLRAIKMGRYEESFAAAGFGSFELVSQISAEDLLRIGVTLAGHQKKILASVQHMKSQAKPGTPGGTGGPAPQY
PostGolgi ctrl: inhibits growth of the yeast control strain; efflux-deficient yeast background strain, growth absorbance A615, 16 h; AID 738; inhibition, % at 10 µM; 98,000 compounds, 5% hits
PostGolgi yeast: growth inhibition of a yeast mutant, post-Golgi transport screen; post-Golgi transport phenotypic cell assay; inhibition, % at 10 µM; 98,000 compounds, 0.9% hits;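 also: yeast cells grown in 1536-well plates; yeast grown about 18 h at 30C before absorbance read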
* hit, by the source's call; . = no result shown. Rule as the data show it, unless noted: active = inhibition above about 30%; inactive = the rest.

SMILES | Candida biofilm | EphB4 antag | PostGolgi ctrl | PostGolgi yeast
CCOc1ccc(C(=O)C2CCN(CC(=O)Nc3ccccc3N3CCOCC3)CC2)cc1 | 5 | -3 | 2 | -11
Cc1cc(C)n(CCc2nc3c4ccccc4n(CC(=O)Nc4ccc(Cl)cc4F)c(=O)n3n2)n1 | 7 | . | . | .
CNC(=O)C(=O)NCCc1ccc(Cl)cc1 | 9 | -5 | -6 | -3
O=Cc1cn(-c2ccccc2)nc1-c1cc2cc(O)ccc2oc1=O | . | 6 | 4 | 10
CC(C)(C)NC(=O)COc1ccc(CNCc2cccs2)cc1 | . | 2 | 24 | 4
O=C(C1CC1)N1CCN(C(c2ccccc2)c2ccccc2)CC1 | 41* | 0 | 8 | 11
O=C(Nc1ccccc1C(=O)O)c1cccc(F)c1 | 6 | 1 | . | .
COc1cc(/C=C2/CCC/C(=C\c3cc(O)c(OC)c(Cl)c3)C2=O)cc(Cl)c1O | . | -1 | 22 | 2
O=c1c2[nH]c3ccc(Br)cc3c2ncn1CCCn1ccnc1 | . | 8 | 23 | 33*
CN1C(=O)/C(=C/c2cn(CC(=O)N3CCCCC3)c3ccccc23)c2ccccc21 | -2 | 9 | 52* | 0
Cc1ccc(S(=O)(=O)NCC(=O)OC(C)C(=O)Nc2ncc(Cl)cc2Cl)cc1 (stereo not drawn) | 3 | 2 | 1 | -3
Cc1cc(/C=C(/C#N)c2nc3ccccc3[nH]2)c(C)n1-c1cccc([N+](=O)[O-])c1 | 5 | 1 | 10 | 34*
FC(F)(F)c1cc(-c2ccco2)nc(NCc2ccccc2)n1 | 7 | -10 | 19 | 2
C=CCn1c(=O)c(C(=O)Nc2nnc(C)s2)c(O)c2ccccc21 | 12 | . | . | .
Cc1ccc(-c2nn3c(C)nnc3s2)cc1NCc1c(F)cccc1Cl | 4 | -3 | 23 | 33*
CN(C)S(=O)(=O)c1ccc(NC(=O)C2COc3ccccc3O2)cc1 (stereo not drawn) | 3 | . | 10 | 2
c1ccc(-n2nnnc2SCc2cccc(CSc3nnnn3-c3ccccc3)n2)cc1 | 1 | 1 | . | .
Cc1ccc(C)c(NC(=O)CNS(=O)(=O)c2ccccc2)c1 | 5 | 0 | 19 | -2
Cc1noc2ncnc(Sc3ccccc3Cl)c12 | 4 | -3 | 15 | 8
Cn1c(NC(=O)c2cc(Br)ccc2Cl)cc(=O)n(C)c1=O | . | 2 | 12 | 3
Cn1cc(Br)c(C(=O)N2CCN(c3cccc(Cl)c3)CC2)n1 | 4 | -4 | . | .
Cn1c(/C(C#N)=C(\O)CN2CCN(Cc3ccccc3)CC2)nc2ccccc21 | 5 | 6 | 14 | -3
COc1ccc2cc3cc(C(=O)NCc4ccccn4)oc3nc2c1 | . | 4 | 2 | 10
COC(=O)c1ccc(CSc2ncnc3c2nnn3-c2ccc(OC)cc2)o1 | 7 | . | 8 | -4
CC(=NC1CC1)c1c(-c2ccccc2)[nH]n(-c2nc3ccccc3s2)c1=O | . | -2 | 36* | -4
SMILES | Candida biofilm | EphB4 antag | PostGolgi ctrl | PostGolgi yeast
O=c1c2c(n3cnnc3n1-c1ccccc1)-c1ccccc1CC21CCCCC1 | . | -11 | 20 | 13
Cc1cc(NC(=O)CSc2nc(-c3cccs3)cc(C(F)(F)F)n2)no1 | 4 | -8 | 1 | -6
COC(=O)c1ccc(C(c2c(N)n(CC(C)C)c(=O)[nH]c2=O)N2CCN(c3ccccc3)CC2)cc1 (stereo not drawn) | 9 | 1 | 35* | -17
O=C(NCc1ccc2c(c1)OCO2)c1ccc(-c2ccc(Cl)cc2)o1 | 4 | 2 | 70* | 16
Nc1ccc(Oc2ccc3nc(-c4ccccc4)c(-c4ccc([N+](=O)[O-])cc4)nc3c2)cc1 | . | -5 | 19 | 37*
COc1ccc(OC)c(/C=N/N(C)c2ccccc2)c1 | 8 | -2 | 32* | -1
O=S(=O)(c1ccc(OCC(O)CN2CCN(c3ccccc3O)CC2)cc1)N1CCOCC1 (stereo not drawn) | 7 | 1 | 45* | 3
CCOC(=O)N1CCN(c2cc3[nH]c(=S)[nH]c3cc2F)CC1 | 1 | -1 | -9 | 10
O=S(=O)(c1ccc2c(c1)OCCO2)N(Cc1ccc(F)cc1)Cc1nnc(-c2cccs2)o1 | 11 | 1 | 35* | -4
Cc1ccc(O)c(-c2cc(-c3cccc(F)c3)n[nH]2)c1 | 8 | 1 | 70* | 12
c1ccc2sc(Cc3nnc4n3CCCCC4)nc2c1 | 5 | . | 41* | -2
O=C(c1cc(-c2ccccc2)on1)N1CCCC1 | 5 | 5 | 13 | -6
CCCS(=O)(=O)N1CCCC(C(=O)NCCN(CC)CC)C1 (stereo not drawn) | 6 | 4 | 33* | 5
COc1ccc(C)cc1NC(=O)C(=O)NCc1ccncc1 | . | -5 | 3 | -5
Cc1ccc(S(=O)(=O)N2CCOCC2)cc1NC(=O)COC(=O)CCC(=O)c1cccs1 | 5 | -6 | -2 | 6
CCOC(=O)C(C(=O)Nc1cccc(C)c1)C1CCCCC1 (stereo not drawn) | -1 | 5 | 6 | 3
COc1ccc2c(=O)c3c(=O)n(Cc4ccco4)c(-c4ccc(C)cc4)nc3oc2c1 | 3 | 4 | 44* | 6
O=C(CCN1C(=O)c2ccccc2C1=O)Nc1ccc(S(=O)(=O)N2CCOCC2)cc1 | 2 | -6 | 3 | 6
COc1ccccc1N1CCN(C(=O)c2c(C)cc(=O)oc2C)CC1 | 6 | -8 | -1 | 11
Cn1c(SCC(=O)c2ccc(F)cc2)nnc1-c1cnccn1 | -1 | -6 | 39* | 6
FC(F)Oc1ccc(/C=N/c2c(-c3ccc(OC(F)F)cc3)nc3n2CCS3)cc1 | 10 | -4 | . | .
COc1cccc(C(=O)Nc2cccc(SC)c2)c1 | 3 | -1 | 30* | 13
Cc1nn(Cc2c(F)c(F)c(F)c(F)c2F)c(C)c1NC(=O)c1ccc(COc2ccccc2Cl)cc1 | . | -1 | -2 | 1
C=CCNC(=O)c1onc(CSc2ccccc2CC)c1C(=O)O | . | -5 | 2 | -3
CCOC(=O)NCC(C#CCN(CC)CC)N(CC)CC (stereo not drawn) | 7 | -5 | 42* | -1
SMILES | Candida biofilm | EphB4 antag | PostGolgi ctrl | PostGolgi yeast
O=C(NCc1ccccc1)N1CCN(c2ccccc2F)CC1 | 8 | 2 | 31* | 4
COc1ccccc1/C=C/C(=O)N1CCOCC1 | 4 | 6 | 35* | -9
CCOc1ccc2nc(NC(=O)C(NS(=O)(=O)c3cccs3)C(C)C)sc2c1 (stereo not drawn) | 5 | -3 | 6 | -7
O=C(Nc1ccc(Cl)cn1)C1CCCN1S(=O)(=O)c1cccc2ccccc12 (stereo not drawn) | 2 | -1 | 50* | -3
CCOCc1nc(N)[nH]c(=O)c1Cc1ccc(OC(C)C)cc1 | 7 | -2 | . | .
N#Cc1cc2sc3nnc(-c4ccncc4)n3c2cc1C#N | -3 | . | 37* | 6
O=S(=O)(/C=C/c1ccccc1)c1ccccc1 | . | 2 | 5 | 1
O=C(c1ccccc1)c1ccccc1N/C=C/c1nnnn1-c1ccccc1 | . | 6 | 35* | -1
Cc1ccc2c(c1)-c1cc(C)nn1C(c1sccc1C)N2 (stereo not drawn) | 2 | 2 | 30* | -1
O=C1CCSc2ccc(Cl)cc2N1Cc1cccc(Cl)c1 | . | -3 | 41* | -13
